From PubChem BioAssay
ELG1 DNA repair: blocks ELG1-dependent DNA repair in HEK293T cells | Potency, µM (doses to about 46.1 µM), actives largely listed as inhibitors | 330,000 compounds, 2.3% hits | HEK293T ELG1-luciferase reporter, luminescence, 16 h; DNA damage induced by 5-fluorouridine | AID 504467; note: nearly all actives have a fitted effect of over 55% in size
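5-Fluorouridine DNA damage + compound/DMSO, 2,000 cells/well, 16 h, 37 °C/5% CO2. ONE-Glo, 30 min RT, luminescence. Readout = decrease in reporter signal.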
HT1080-NT tox: kills 2HG-producing HT-1080-NT fibrosarcoma cells | HT-1080-NT fibrosarcoma viability, CellTiter-Glo ATP luminescence, 48 h | Potency, µM (top dose mostly 46.1 µM), actives largely listed as cytotoxic | 360,000 compounds, 1.6% hits | AID 686970;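 note: NT is the 2HG producing partner of a matched IDH1 knockdown line; nearly all actives have a fitted effect of over 55% in size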
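Compounds were tested in concentration-response format on HT-1080-NT cells for 48 hours at 37 degrees C. Cell viability came from CellTiter-Glo luminescence; curves were classified by r2, response magnitude and activity.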
DT40 TDP1 no CPT: qHTS for Inhibitors of human tyrosyl-DNA phosphodiesterase 1 (TDP1): qHTS in cells in absence of CPT. DT40 Tdp1-/- hTDP1 cells, no CPT, ATP luminescence, 48 h. AID 686978, 2013. Potency, µM (highest dose often 46.2 µM), actives largely listed as inhibitors. 420,000 compounds, 15% hits; note: nearly all actives have a fitted effect of over 55% in size
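No-CPT arm: Tdp1-/-;hTDP1 DT40 cells (400/well) plus compounds, incubated ≥48 hr at 37 °C. Readout CellTiter-Glo luminescence.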
IL1B secr inh: blocks inflammasome-driven IL-1 beta release. THP-1 LPS/ATP IL-1B secretion, AlphaLISA, 16 h; active compounds read low. activity change, % at 57.5 µM. 360,000 compounds, 4.7% hits; in the data active = activity change below about -50%; inconclusive = mostly about -30% to -49%
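Secreted IL-1B measured by AlphaLISA bead assay after 16 h compound exposure of THP-1 cells; compounds (final up to 57.5 uM) added 1 h before LPS (250 ng/mL) and ATP (1.25 mM) stimulation; lower signal means less secretion.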
DT40 TDP1 CPT: growth inhibition of DT40 Tdp1-/-;hTDP1 cells with camptothecin (screen for TDP1 inhibitors). 420,000 compounds, 12% hits. AID 686979. Potency, µM (titrated, usually from 46.2 µM), actives largely listed as inhibitors. chicken DT40 Tdp1-/-;hTDP1 cells + 20 nM CPT, ATP luminescence, 48 h; note: nearly all actives have a fitted effect of over 55% in size
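Chicken DT40 Tdp1-/- cells complemented with human TDP1, 400 cells/well, exposed to compounds plus 20 nM camptothecin for at least 48 h at 37 C; viability read as ATP content by CellTiter-Glo luminescence.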
HT1080 IDH1KD tx: kills HT-1080 cells with IDH1 knockdown | HT-1080 IDH1 knockdown viability, ATP luminescence, 48 h | Potency, µM (doses to about 46.1 µM), most hits filed as cytotoxic | 360,000 compounds, 2% hits | AID 686971
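Assay cells: HT-1080 with IDH1 knockdown, 750 per well, RPMI/5% FBS. Exposure: 48 h at 37 °C following 2 h pre-incubation. Read: CellTiter-Glo luminescence; fitted concentration-response, curve class assigned.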
Numbers stand for hits; 0 = inactive; ? = inconclusive; - = no result shown. Most compounds without a hit are left out; they make up all but 19% or so of the library. Unless noted, calls come from the whole dose curve; as a rule, active = well fitted curve in the direction sought with a large enough effect; inconclusive = small, poorly fitted or top-dose-only effect, or another doubt; inactive = no such curve, though single readings can be large; an effect the other way counts as inactive or inconclusive.

SMILES	ELG1 DNA repair	HT1080-NT tox	DT40 TDP1 no CPT	IL1B secr inh	DT40 TDP1 CPT	HT1080 IDH1KD tx
CN1C(=O)C(=Cc2sc(=O)n(-c3ccccc3)c2N(C)C)C(=O)N(C)C1=O	?	?	?	-97.4	16.4µM	?
CC1CC2CC(=O)CCC2(C)C2CCC3(C)C(O)CCC3C12 (configuration not stated)	-	0	?	0	?	0
Clc1ccc(C2(Cn3cncn3)OCCO2)c(Cl)c1	-	-	0	-	0	-
COc1ccc2c(c1)C(NC(C)=O)CCc1cc(OC)c(OC)c(OC)c1-2 (configuration not stated)	-	0.0058µM	0.018µM	0	0.0082µM	?
CC1([N+](=O)[O-])COP(=O)(Nc2cccc(Br)c2)OC1 (configuration not stated)	-	0	?	0	0	0
CCCCCn1c(=O)c(C(=O)NC(C)c2ccccc2)c(O)c2ccccc21 (configuration not stated)	0	0	20.6µM	0	?	0
CC(=O)O[C@H]1C[C@@H]2OC3C=C(C)CCC3(C)[C@@]1(C)[C@@]21CO1 (some centres not stated)	-	?	1µM	-100	0.58µM	-
CC(Cc1ccccc1)NC(=O)Cc1ccc([N+](=O)[O-])cc1 (configuration not stated)	0	0	0	0	0	0
Cc1nc2ccccc2c(=O)n1-c1ccccc1[N+](=O)[O-]	0	0	0	0	0	0
COC(=O)C1=C(c2ccc3ccccc3c2)C[C@@H]2CC[C@H]1N2C(=O)NCC1CC1	0	0	9.2µM	0	12µM	0
COc1cc2cc(C(=O)N3CC(COS(C)(=O)=O)c4ccc(O)cc43)[nH]c2c(OC)c1OC (configuration not stated)	-	2.9µM	0	-99	0	0.13µM
CC(C)N(Cc1nccn1C)C(=O)CCc1nnc(CCCc2ccccc2)o1	?	0	?	0	0	0
CC(=O)O[C@@H]1/C=C/[C@](C)(O)C[C@@H](C)C/C=C/[C@H]2[C@H](O)C(C)=C(C)[C@H]3[C@H](Cc4ccccc4)NC(=O)[C@@]123	-	2.59µM	0.581µM	0	0.581µM	?
CCOC(=O)[C@]12Cc3c(cc(OC)c(OC)c3OC)[C@H]1N(C1CCCCC1)C(=O)c1ccccc12	-	3.26µM	3.66µM	-112.7	2.91µM	2.91µM
CN1C(=O)C(C2c3ccccc3C(=O)N2Cc2ccccc2)C(=O)N(C)C1=O (configuration not stated)	0	0	0	0	0	0
CC(C)(C)OC(=O)NCc1ccc(CNC(=O)c2[nH]cnc2C(=O)Nc2ccccc2F)cc1	-	0	7.3µM	0	13µM	0
CN(C)C(=O)O/N=C(\N)COc1ccc(C(C)(C)C)cc1	?	12µM	?	0	21µM	21µM
CNC(C)(C)Cc1ccccc1	0	0	0	0	0	0
O=C(NCc1ccc(Cl)cc1)C(=O)NCC(c1cccnc1)N1CCN(c2ccccc2)CC1 (configuration not stated)	-	-	7.3µM	-	9.2µM	-
COC(=O)C1=C(c2ccc(S(C)(=O)=O)cc2)C[C@@H]2CC[C@H]1N2C	0	0	0	0	0	0
Cc1ccccc1NP(=O)(Oc1ccccc1F)Oc1ccccc1F	23µM	0	?	0	0	0
COC(=O)C1=C(c2cc3ccccc3o2)C[C@@H]2CC[C@H]1N2C(=O)NCCCOC(C)C	-	0	12µM	0	?	0
C=CCC1([C@H](C)CCC)C(=O)NC(=O)NC1=O	-	-	0	-	0	-
C[C@H](N)Cc1cnc[nH]1	-	-	0	-	0	-
N#CC(C#N)=Cc1ccc([N+](=O)[O-])c(O)c1	-	-	0	-	0	-
CCCCCl	-	-	0	-	0	-
